The list is not random: actives were taken first. Their share in the collection is about 2%.
aSyn yeast inh = qHTS of alpha-syn Inhibitors | Potency, µM (titrated, usually from 46.1 µM), inactives show top-dose growth rescue (activation), usual class: activators | hit rate 0.14% among 370,000 | AID 652106, 2013 | Yeast expressing alpha-synuclein, growth rescue, BacTiter-Glo, 24 h; also: potency is read from the fitted curve at half-maximal effect; % of control where 0% means no effect; nearly all actives have a fitted effect of over 65% in size
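Rescue of yeast growth: cells expressing toxic alpha-synuclein, induced in galactose at OD600 0.02, incubated with compound 24 h at 30 C. ATP luminescence quantified growth; inhibitors of toxicity appear as activators.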
IDH1 R132H inh = qHTS for Inhibitors of mutant isocitrate dehydrogenase 1 (IDH1): qHTS; hit rate 0.093% among 390,000; IDH1-R132H enzyme, NADPH consumption, diaphorase/resazurin fluorescence; Isocitrate dehydrogenase [NADP] cytoplasmic (Homo sapiens), O75874; Potency, µM (series often up to 76.6 µM), for the others: top-dose activity change, negative = inhibition, usual class: inhibitors; AID 602179, 2012; also: potency is read from the fitted curve at half-maximal effect; % is scaled to controls: 0 for no effect and ±100 for the full control effect; nearly all actives have a fitted effect of over 65% in size
Target sequence (O75874 whole entry R132H, stated change not applied): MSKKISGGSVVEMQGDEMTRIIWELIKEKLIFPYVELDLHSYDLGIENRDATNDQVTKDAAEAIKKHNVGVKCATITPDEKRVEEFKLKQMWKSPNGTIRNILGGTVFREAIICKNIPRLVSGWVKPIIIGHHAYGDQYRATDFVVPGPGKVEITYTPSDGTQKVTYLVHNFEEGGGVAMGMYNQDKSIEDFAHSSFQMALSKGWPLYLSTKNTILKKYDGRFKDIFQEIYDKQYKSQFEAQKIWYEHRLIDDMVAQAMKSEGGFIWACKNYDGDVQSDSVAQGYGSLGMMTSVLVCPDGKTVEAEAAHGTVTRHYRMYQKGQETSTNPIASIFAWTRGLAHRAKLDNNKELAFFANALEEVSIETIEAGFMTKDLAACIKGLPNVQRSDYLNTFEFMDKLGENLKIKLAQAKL
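IDH1-R132H (0.5 ug/mL) preincubated 30 min with compound, then NADPH (0.016 mM) and alpha-KG (2 mM) added; 80 min at RT, pH 7.5. Remaining NADPH coupled via diaphorase/resazurin to fluorescence (540/590 nm); concentration-response curves normalized to no-enzyme control.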
Abeta yeast res = qHTS for compounds that reverse cellular toxicity of Amyloid beta (A-beta) peptide in yeast: Primary Screen | yeast expressing A-beta42, growth rescue, OD600, 48 h; response scale: 0% DMSO, 100% iron-clioquinol control | Potency, µM (top dose mostly 46.1 µM), usual class: activators | hit rate 0.063% among 410,000; also: potency is read from the fitted curve at half-maximal effect; nearly all actives have a fitted effect of over 55% in size
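Yeast A-beta toxicity model in growth medium with pinned compounds, 48 h at 30 C; growth read as absorbance at 600 nm. Normalized to FeCl3/clioquinol equimolar mix (positive) and DMSO (negative).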
FUS yeast rescue = qHTS for Suppressors of FUS Proteinopathy: Primary screen using FUS-linked yeast assay; hit rate 0.24% among 390,000; S. cerevisiae FUS-expressing, growth rescue, OD600, 24 h; AID 1347120, 2019; Potency, µM (doses to about 76.6 µM), usual class: activators;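 also: potency is read from the fitted curve at half-maximal effect; plate controls were DMSO vehicle for no effect and reference control for full effect; nearly all actives have a fitted effect of over 55% in size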
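Steps: raffinose overnight preculture; dilution to OD 0.005 in 2% galactose minimal medium; compound addition (concentration series); 24hr at 30C, 99% humidity; absorbance read at 600 nm.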
TDP-43 yeast inh = qHTS of TDP-43 Inhibitors. TDP-43 expressing yeast growth rescue, BacTiter-Glo, 24 h. Potency, µM (top dose mostly 46.1 µM), without a hit: top-dose growth rescue (activation), hits mostly activators. hit rate 1.8% among 410,000. AID 652104, 2013; also: potency is read from the fitted curve at half-maximal effect; % of control where 0% means no effect; nearly all actives have a fitted effect of over 50% in size
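Yeast expressing TDP-43 (pregrown in raffinose, seeded at OD600=0.02 in galactose medium) exposed to compounds 24 hr at 30 deg C. Growth read by BacTiter-Glo luminescence; rescue of toxicity appears as increased signal.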
LDHA inh = qHTS assay for inhibitors of human lactate dehydrogenase; L-lactate dehydrogenase A chain (Homo sapiens), P00338; purified LDHA, NADH/diaphorase-resazurin fluorescence; stronger effect = lower value; activity change, % (values are at about 110 or 230 µM); hit rate 0.15% among 480,000; AID 1347041, 2019; in the data active = activity change below about -30%; inconclusive = mostly about -25% to -30%;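 also: plate controls were DMSO wells for no effect and wells without enzyme for full effect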
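Remaining NADH was detected by diaphorase (0.133 mg/mL) converting 37 µM resazurin to fluorescent resorufin, read at 0 and 20 minutes. The preceding 5-minute room-temperature reaction used 2 nM LDHA, 0.2 mM sodium pyruvate and 0.06 mM NADH at pH 7.4.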
Active calls of the source: *; [ ] = another dose, or the depositor's remark. Unless noted, calls follow the shape of the dose curve; as a rule, active = well fitted curve in the direction sought with a large enough effect; inconclusive = small, poorly fitted or top-dose-only effect, or another doubt; inactive = no such curve, though single readings can be large; an effect the other way counts as inactive or inconclusive.

How did Cc1c(CCNC=O)cc(C)c2c3c(oc12)CCCC3 do in these assays?
aSyn yeast inh: 17%; IDH1 R132H inh: 5%; Abeta yeast res: inactive; TDP-43 yeast inh: 16µM*; LDHA inh: 1

Results for Clc1ccc2c(NN=C3CCCC3)ccnc2c1 ?
LDHA inh: 2

What do the screens show for `COCCCNC(=O)C[C@H]1C[C@@]2(C(=O)OC)C(=C[C@H](C(C)C)O[C@@H]2C2CC2)N(Cc2ccc(Cl)cc2Cl)C1=O`?
FUS yeast rescue: 28µM*

What do the screens show for `N#CCCN(C(=O)COC(=O)c1cc(Cl)ccc1[N+](=O)[O-])c1cccc(C(F)(F)F)c1`?
LDHA inh: -2

Results for Nc1nccnc1C(=O)NCc1ccc(N2CCc3ccccc3C2)nc1 ?
LDHA inh: 4

What do the screens show for `C=CCNc1nc(C(=O)OCC(=O)c2ccc(C(C)(C)C)cc2)cs1`?
LDHA inh: 8

What do the screens show for `COc1ccc(C(=O)c2cnc3ccccc3c2-c2ccccc2)cc1`?
aSyn yeast inh: 13%; IDH1 R132H inh: -3%; Abeta yeast res: inactive; FUS yeast rescue: inactive; TDP-43 yeast inh: 35µM*; LDHA inh: -5

Results for COc1cc(OC)c(NC(=O)Cn2nc(-c3cc(C)ccc3C)ccc2=O)cc1Cl ?
LDHA inh: -1

Results for Clc1ccc(-c2nc3ccccc3o2)cc1 ?
LDHA inh: 2

Results for CCNc1nc(NC(C)C)nc(SCCOC(=O)c2ccccc2)n1 ?
aSyn yeast inh: -16%; IDH1 R132H inh: 5%; Abeta yeast res: inactive; FUS yeast rescue: inactive; TDP-43 yeast inh: 13µM*; LDHA inh: -1

Results for Cc1ccc(CCNC(=O)CCCn2c(=O)c3cccn3c3ccc(F)cc32)cc1 ?
IDH1 R132H inh: -3%; Abeta yeast res: inactive; FUS yeast rescue: inactive; TDP-43 yeast inh: 35µM*; LDHA inh: -24

How did Cc1cccc(C(=O)NC(c2ccc(Cl)cc2)C2CC2)c1 (configuration not stated) do in these assays?
LDHA inh: -8

What do the screens show for `Cc1c(C(=O)N2CCC2)oc2c(F)cccc12`?
aSyn yeast inh: -5%; IDH1 R132H inh: 9%; Abeta yeast res: inactive; FUS yeast rescue: inactive; TDP-43 yeast inh: 20%; LDHA inh: -9

What do the screens show for `COc1ccccc1N1CCN(C2CCN(C(=O)c3cccc(F)c3)CC2)CC1`?
aSyn yeast inh: 0%; IDH1 R132H inh: 14%; Abeta yeast res: inactive; TDP-43 yeast inh: 21%; LDHA inh: -32*

What do the screens show for `N#Cc1c(N2CCN(C(=O)C(=O)N3CCCC3)CC2)nc(-c2ccco2)c2c1CCCC2`?
LDHA inh: 2

How did O=C1NC[C@H](Cc2ccc(O)cc2)N(C[C@@H]2CCCN2C[C@H](Cc2ccc(O)cc2)N2C[C@H](Cc3ccccc3)N(CC3CCCCCC3)C(=O)C2=O)C1=O do in these assays?
aSyn yeast inh: 4%; Abeta yeast res: inactive; FUS yeast rescue: inactive; TDP-43 yeast inh: 15%; LDHA inh: -2

Results for CCCCSCC(O)CSc1nc(-c2ccccc2)cc(-c2ccc(C)cc2)c1C#N (configuration not stated) ?
LDHA inh: 3

How did CCOC(=O)c1ccc(NC(=S)N(CCO)Cc2ccccc2)cc1 do in these assays?
LDHA inh: -4

What do the screens show for `COc1ccc(-c2cc(Nc3ccccc3)nc(C)n2)cc1`?
LDHA inh: 12

How did Cc1nc(SCC(=O)N(C)Cc2ccco2)c2c(C)c(C)sc2n1 do in these assays?
aSyn yeast inh: 4%; IDH1 R132H inh: -1%; Abeta yeast res: inactive; FUS yeast rescue: inactive; TDP-43 yeast inh: 22µM*; LDHA inh: 6

Results for Cc1ccc(/C=C2\C(=O)ON=C2c2ccccc2)o1 ?
aSyn yeast inh: 10%; IDH1 R132H inh: 8%; Abeta yeast res: inactive; FUS yeast rescue: inactive; TDP-43 yeast inh: 8%[9.22 µM]; LDHA inh: 0

What do the screens show for `CN(C)CCCNCC(=O)c1c(-c2ccccc2)n(C)c2ccccc12`?
aSyn yeast inh: -1%; IDH1 R132H inh: -8%; Abeta yeast res: inactive; FUS yeast rescue: inactive; TDP-43 yeast inh: 6%; LDHA inh: -37*

Results for CCC(=O)Nc1ccc2oc(-c3cccc4c(Cl)cccc34)nc2c1 ?
LDHA inh: 0

Results for CN(C)Cc1c(C(=O)N/N=C/c2cccc(OCc3c(F)cccc3Cl)c2)nnn1-c1nonc1N ?
aSyn yeast inh: 2%; IDH1 R132H inh: -2%; Abeta yeast res: inactive; FUS yeast rescue: inactive; TDP-43 yeast inh: 8%; LDHA inh: -4

How did CCOC(=O)CSc1nc2ccccc2n1CC(=O)NC(C)(C)C do in these assays?
aSyn yeast inh: 8%; IDH1 R132H inh: 3%; Abeta yeast res: inactive; FUS yeast rescue: inactive; TDP-43 yeast inh: -19%; LDHA inh: -7

What do the screens show for `O=C(NCc1coc(-c2cccs2)n1)c1ccc(Cl)cc1`?
LDHA inh: 11

Results for CC1CCN(c2nc(SCCO)c(C#N)c3c2CCCC3)CC1 ?
LDHA inh: 7

What do the screens show for `Fc1ccc(Nc2nc3ccccc3n3cnnc23)c(F)c1`?
IDH1 R132H inh: 6%; Abeta yeast res: inactive; FUS yeast rescue: inactive; TDP-43 yeast inh: 8.9µM*; LDHA inh: -2

What do the screens show for `O=C1ON=C(c2ccccc2)/C1=C/c1ccc(O)c(O)c1`?
aSyn yeast inh: 5µM*; IDH1 R132H inh: 2%; Abeta yeast res: inactive; FUS yeast rescue: inactive; TDP-43 yeast inh: inconclusive; LDHA inh: 2
